Measured values taken from PubChem BioAssay AID1159580 (chemical genetic matrix, 2015).
Out of some 5,500 compounds screened, about 2,000 (36%) were called active. About 18% were inconclusive and are not listed. Cut-off read from the data, not from the text of the source: active = normalized growth mostly below about 0.91 (no sharp cut-off); inconclusive = no clear call, values can overlap the other calls; inactive = mostly above about 0.92. This is one part of the list.

Experiment: chemical genetic growth profiling, strain panel (AID 1159580);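 note: tested at 20 µM; growth read once vehicle control cultures reached saturation at 30 °C; 1 = growth at the plate median or of vehicle wells; lower values mean less growth of the strain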
Conditions: S. cerevisiae deletion strains, growth OD
[1] = locus YHR030C, strain SLT2, active compounds read low
[2] = locus YHR079C, strain IRE1, active compounds read low
[3] = locus YJL095W, strain BCK1, active compounds read low
[4] = locus YJR066W, strain TOR1, active compounds read low
[5] = locus YLR113W, strain HOG1, active compounds read low
[6] = locus YNL183C, strain NPR1, active compounds read low
[7] = locus YOR231W, strain MKK1, active compounds read low
[8] = locus YPL256C, strain CLN2, active compounds read low

Measured: normalized growth

CO/N=C(/C(=O)NC1C(=O)N2C(C(=O)OCOC(=O)C(C)(C)C)=C(/C=C\c3scnc3C)CSC12)c1csc(N)n1 (centres undefined)
inactive: locus YAL021C, strain ccr4, active compounds read low 0.974 | locus YAL026C, strain drs2, active compounds read low 1.01 | locus YAL030W, strain snc1, active compounds read low 0.992 | locus YBL061C, strain skt5, active compounds read low 1 | locus YBR009C, strain hhf1, active compounds read low 0.98 | locus YBR023C, strain chs3, active compounds read low 1 | locus YBR171W, strain sec66, active compounds read low 1 | locus YBR231C, strain swc5, active compounds read low 0.965 | locus YBR279W, strain paf1, active compounds read low 1 | locus YCL011C, strain gbp2, active compounds read low 1 | locus YCL016C, strain dcc1, active compounds read low 1 | locus YCL069W, strain vba3, active compounds read low 0.999 | locus YCR088W, strain abp1, active compounds read low 0.999 | locus YDL005C, strain med2, active compounds read low 0.999 | locus YDL040C, strain nat1, active compounds read low 1 | locus YDR001C, strain nth1, active compounds read low 1.01 | locus YDR069C, strain doa4, active compounds read low 1.01 | locus YDR137W, strain rgp1, active compounds read low 1.03 | locus YDR159W, strain sac3, active compounds read low 0.902 | locus YDR195W, strain ref2 0.96 | locus YDR297W, strain sur2, active compounds read low 1.01 | locus YDR334W, strain swr1, active compounds read low 0.989 | locus YDR335W, strain msn5, active compounds read low 1.01 | locus YDR392W, strain spt3, active compounds read low 0.906 | locus YEL003W, strain gim4, active compounds read low 0.995 | locus YEL037C, strain rad23, active compounds read low 0.988 | locus YEL061C, strain CIN8 (second series), active compounds read low 0.985 | locus YER015W, strain faa2, active compounds read low 0.988 | locus YER016W, strain bim1, active compounds read low 1.03 | locus YER111C, strain swi4, active compounds read low 0.986 | locus YER155C, strain BEM2 (second series), active compounds read low 0.875 | locus YFR010W, strain ubp6, active compounds read low 0.998 | locus YGL167C, strain pmr1, active compounds read low 1 | locus YGL173C, strain kem1, active compounds read low 1 | locus YGL227W, strain vid30, active compounds read low 1.03 | locus YGL240W, strain doc1, active compounds read low 0.976 | locus YGL253W, strain hxk2, active compounds read low 1.01 | locus YHR013C, strain ard1, active compounds read low 1 | locus YHR027C, strain rpn1, active compounds read low 1 | [1] 1.05 | [2] 1.04 | locus YHR142W, strain chs7, active compounds read low 1.02 | locus YJL092W, strain hpr5, active compounds read low 0.995 | locus YJL095W, strain BCK1 (second series), active compounds read low 0.994 | [3] 1.01 | locus YJL115W, strain asf1, active compounds read low 1 | locus YJL129C, strain trk1, active compounds read low 1.01 | locus YJL154C, strain vps35, active compounds read low 0.996 | locus YJL164C, strain tpk1, active compounds read low 0.989 | locus YJL166W, strain qcr8, active compounds read low 1 | locus YJL187C, strain SWE1, active compounds read low 1 | [4] 1.01 | locus YKL160W, strain elf1, active compounds read low 1 | locus YKR026C, strain gcn3, active compounds read low 0.994 | locus YKR091W, strain srl3, active compounds read low 0.993 | locus YLL001W, strain dnm1, active compounds read low 0.953 | locus YLL026W, active compounds read low 0.996 | locus YLL041C, strain sdh2, active compounds read low 0.997 | locus YLR027C, strain aat2, active compounds read low 1 | [5] 0.962 | locus YLR221C, strain rsa3, active compounds read low 0.994 | locus YLR258W, strain gsy2, active compounds read low 1.01 | locus YLR262C, strain YPT6 (second series), active compounds read low 0.992 | locus YLR320W, strain mms22, active compounds read low 0.955 | locus YLR342W, strain FKS1, active compounds read low 1.01 | locus YLR357W, strain rsc2, active compounds read low 0.942 | locus YLR370C, strain arc18, active compounds read low 0.991 | locus YLR384C, strain iki3, active compounds read low 1.02 | locus YML120C, strain ndi1, active compounds read low 0.995 | locus YMR058W, strain fet3, active compounds read low 0.991 | locus YMR125W, strain sto1, active compounds read low 0.981 | locus YMR129W, active compounds read low 0.992 | locus YMR205C, strain PFK2, active compounds read low 0.99 | locus YMR231W, strain pep5, active compounds read low 0.994 | locus YNL071W, strain lat1, active compounds read low 0.999 | [6] 0.981 | locus YNL209W, strain ssb2, active compounds read low 1.01 | locus YNL248C, strain rpa49, active compounds read low 1.01 | locus YNL322C, strain KRE1 (second series), active compounds read low 0.984 | locus YNR049C, strain mso1, active compounds read low 0.991 | locus YOR001W, strain rrp6, active compounds read low 0.973 | locus YOR070C, strain gyp1, active compounds read low 1 | locus YOR080W, strain dia2, active compounds read low 0.996 | locus YOR083W, strain WHI5, active compounds read low 0.95 | locus YOR106W, strain vam3, active compounds read low 1.01 | [7] 1.01 | locus YOR265W, strain rbl2, active compounds read low 0.998 | locus YOR270C, strain vph1, active compounds read low 1.04 | locus YOR290C, strain snf2, active compounds read low 1.01 | locus YPL051W, strain arl3, active compounds read low 1.01 | locus YPL078C, strain atp4, active compounds read low 0.998 | locus YPL106C, strain sse1, active compounds read low 1.01 | locus YPL240C, strain hsp82, active compounds read low 1 | [8] 1.03

Cc1cc2nc3c(Cl)c(O)c4ccccc4c3nc2cc1C
active: locus YDR477W, strain SNF1, active compounds read low 0.634 | [1] 0.55 | locus YKL048C, strain ELM1, active compounds read low 0.737 | locus YLR133W, strain CKI1, active compounds read low 0.679 | locus YMR205C, strain PFK2 (second series), active compounds read low 0.726 | locus YNL020C, strain ARK1, active compounds read low 0.617 | locus YOR061W, strain CKA2, active compounds read low 0.43 | locus YPL031C, strain PHO85, active compounds read low 0.643 | locus YPL204W, strain HRR25, active compounds read low 0.646
inactive: locus YAR019C, strain CDC15, active compounds read low 0.966 | locus YBL105C, strain PKC1, active compounds read low 0.961 | locus YBR135W, strain CKS1, active compounds read low 0.949 | locus YBR136W, strain MEC1, active compounds read low 0.965 | locus YBR160W, strain CDC28, active compounds read low 0.96 | locus YDL017W, strain CDC7, active compounds read low 0.965 | locus YDL028C, strain MPS1, active compounds read low 0.959 | locus YDL101C, strain DUN1, active compounds read low 0.981 | locus YDL108W, strain KIN28, active compounds read low 0.954 | locus YDL132W, strain cdc53, active compounds read low 0.966 | locus YDL214C, strain PRR2, active compounds read low 0.818 | locus YDR052C, strain DBF4, active compounds read low 0.953 | locus YDR054C, strain cdc34, active compounds read low 0.965 | locus YDR226W, strain ADK1, active compounds read low 0.949 | locus YER123W, strain YCK3, active compounds read low 0.766 | locus YER133W, strain GLC7, active compounds read low 0.87 | locus YFL009W, strain cdc4, active compounds read low 0.969 | locus YFL029C, strain CAK1, active compounds read low 0.946 | locus YFR003C, strain YPI1, active compounds read low 0.962 | locus YFR019W, strain FAB1, active compounds read low 0.887 | locus YFR028C, strain CDC14, active compounds read low 0.958 | locus YGR040W, strain KSS1, active compounds read low 0.724 | locus YGR052W, strain FMP48, active compounds read low 0.722 | locus YGR092W, strain DBF2, active compounds read low 0.487 | [2] 0.805 | locus YHR082C, strain KSP1, active compounds read low 0.737 | locus YHR205W, strain SCH9, active compounds read low 0.666 | locus YIL147C, strain SLN1, active compounds read low 0.958 | [3] 0.749 | locus YJL128C, strain PBS2, active compounds read low 0.944 | locus YJL157C, strain FAR1, active compounds read low 0.778 | locus YJR016C, strain ILV3, active compounds read low 0.955 | locus YJR066W, strain TOR1 (second series), active compounds read low 0.64 | [4] 0.559 | locus YKL067W, strain YNK1, active compounds read low 0.786 | locus YKL101W, strain HSL1, active compounds read low 0.829 | locus YKL193C, strain SDS22, active compounds read low 0.972 | locus YKL203C, strain TOR2, active compounds read low 0.766 | [5] 0.877 | locus YLR403W, strain SFP1, active compounds read low 0.663 | locus YML070W, strain DAK1, active compounds read low 0.852 | locus YMR001C, strain CDC5, active compounds read low 0.959 | locus YMR277W, strain FCP1, active compounds read low 0.961 | locus YNL006W, strain LST8, active compounds read low 0.974 | locus YNL161W, strain CBK1, active compounds read low 0.971 | [6] 0.739 | locus YNL207W, strain RIO2, active compounds read low 0.961 | locus YNL222W, strain SSU72, active compounds read low 0.955 | locus YOL078W, strain AVO1, active compounds read low 0.962 | locus YOL136C, strain PFK27, active compounds read low 0.838 | locus YOR119C, strain RIO1, active compounds read low 0.831 | [7] 0.829 | locus YOR329C, strain SCD5, active compounds read low 0.97 | locus YPL153C, strain RAD53, active compounds read low 0.68 | locus YPL209C, strain IPL1, active compounds read low 0.976 | [8] 0.869 | locus YPR025C, strain CCL1, active compounds read low 0.957 | locus YPR106W, strain ISR1, active compounds read low 1.01 | locus YPR111W, strain DBF20, active compounds read low 0.976 | strain NNK1, active compounds read low 0.966 | strain TSCII, active compounds read low 0.963
